# Source: PubChem BioAssay AID1529 (NMMLSC, 2009)
# In all, about 290,000 compounds went through this assay and about 4,200 (1.4%) were called active. This excerpt belongs to a sample that is enriched for actives. A number with no mark means an inactive call.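 The calls were made as follows: active = binding response more than 3 SD above or below the average of its plate-row segment, actives on both sides; inconclusive = wells at one plate position flagged as instrument error; inactive = the rest.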
# Target: Mitogen-activated protein kinase kinase kinase 3 (Homo sapiens) (UniProt Q99759)
# Sequence (Q99759 whole entry, looked up): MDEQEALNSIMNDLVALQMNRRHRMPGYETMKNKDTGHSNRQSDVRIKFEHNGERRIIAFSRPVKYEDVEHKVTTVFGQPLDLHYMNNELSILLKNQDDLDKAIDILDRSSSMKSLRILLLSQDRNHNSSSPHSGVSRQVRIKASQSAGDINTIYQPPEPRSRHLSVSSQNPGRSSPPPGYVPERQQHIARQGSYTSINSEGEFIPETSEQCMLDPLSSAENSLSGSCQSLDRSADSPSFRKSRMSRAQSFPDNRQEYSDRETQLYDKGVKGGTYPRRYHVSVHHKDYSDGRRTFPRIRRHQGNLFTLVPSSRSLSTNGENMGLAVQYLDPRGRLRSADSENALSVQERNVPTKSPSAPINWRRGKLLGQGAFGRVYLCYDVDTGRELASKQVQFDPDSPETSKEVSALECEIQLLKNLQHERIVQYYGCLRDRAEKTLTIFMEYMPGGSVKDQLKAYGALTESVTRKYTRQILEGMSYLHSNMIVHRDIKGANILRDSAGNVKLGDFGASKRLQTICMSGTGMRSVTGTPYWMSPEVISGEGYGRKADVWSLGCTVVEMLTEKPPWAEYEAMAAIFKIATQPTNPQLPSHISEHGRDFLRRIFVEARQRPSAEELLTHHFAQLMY
# Experiment: modulators of MEKK3-MEK5 PB1 binding, primary screen, biochemical, wildtype MEKK3, multiplex bead flow cytometry, Alexa488-MEK5 (AID 1529);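 also: Alexa488 bead fluorescence after subtracting the streptavidin-only scavenger bead signal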
# Conditions: bead-based flow cytometry, Alexa488-MEK5 binding to MEKK3; at 10 µM; actives lie on both sides; 0 = blocked by unlabeled MEK5, 100 = vehicle
row,SMILES,binding response (% of control)
1,O=C(NCc1ccccc1)c1onc(CSc2ccncc2)c1C(=O)NCc1ccccc1,106%
2,CCOC(=O)N1CCN(C(=O)Cn2cnc3ccccc3c2=O)CC1,99%
3,Cc1c(C#N)c2ncn(CC#N)c(=O)c2n1-c1ccccc1,122% (active)
4,O=C(N/N=C/c1ccccc1O)/C(=C/c1ccccc1)CCO,108%
5,Cc1ccccc1NC(=O)N1CCCC1C(=O)NCc1ccccc1 (stereo not drawn),114%
6,COc1ccc(C(=O)NCc2nnc(SCC(=O)NC3=NCCS3)n2C)cc1,71% [inhibitor] (active)
7,Cc1cc(-c2csc(N)n2)c(C)n1Cc1ccccc1,91%
8,CCc1nnc(NC(=O)c2sc3nc(C)cc(COC)c3c2N)s1,46% [inhibitor] (active)
9,COc1cccc(NC(=O)[C@H](Cc2c[nH]c3ccccc23)NC(=O)[C@@H]2Cc3ccccc3CN2)c1,101%
10,CCO[C@H]1OC(C(=O)N2CCCCCCC2)=C[C@@H](c2ccc(C(F)(F)F)cc2)[C@@H]1CCCO,107%
11,O=C(Cc1cccs1)N/N=C/c1ccc(OCc2ccccc2)cc1,129% (active)
12,CCn1c(SCC(=O)NC2CCCC2)nnc1-c1ccoc1C,98%
13,COc1cc(NC(=S)NCc2ccco2)c(OC)cc1Cl,71% [inhibitor] (active)
14,O=C(O)CCCN1C(=O)c2ccccc2Sc2ncccc21,107%
15,CCn1c(SCC(=O)NC2=NCCS2)nnc1C(C)NC(=O)c1ccccc1F (stereo not drawn),95%
16,CCOc1ccc(NC(=O)Nc2cc(C)on2)cc1,102%
17,CN1CCN(C(=O)c2ccccc2NC(=O)COc2ccccc2Cl)CC1,101%
18,COc1ccc(OC)c(/C(C)=N\NC(=O)c2cc3cc(Cl)ccc3n2C)c1,103%
19,C/C(=N\Nc1ncc(Cl)cc1Cl)c1ccc(S(=O)(=O)NCc2ccco2)cc1,108%
20,O=C(NCC1CC1)c1onc(CSc2ccccc2)c1C(=O)NCC1CC1,97%
21,CCc1c(C)sc(NC(=O)c2cccs2)c1C(N)=O,100%
22,CCOC(=O)c1cc(-c2nnc(-c3cc(OC)c(OC)c(OC)c3)o2)c(C)nc1C,100%
23,COc1cccc(OCC(=O)Nc2ccccc2C(N)=O)c1,110%
24,COC(C[C@H](O)CC(=O)[C@@H](C)OCc1ccccc1)OC,101%

row,SMILES,binding response (% of control)
1,CCCc1nnc(SCC(=O)N2C(C)CCCC2C)n1CC (stereo not drawn),145% (active)
2,CS(=O)(=O)N1CCN(CC(=O)NC2CCCC2)CC1,99%
3,COC(=O)C1=CN(Cc2ccc(OC)cc2)C=C(C(=O)OC)C1c1ccc(O)c(OC)c1,104%
4,COc1ccc(-c2noc(COc3ccc(Cl)c(C)c3)n2)cc1,102%
5,Cn1ccnc1-c1nnn(-c2ccc(F)cc2)n1,95%
6,C/C=C/c1ccc(OCCOc2ccc(C=O)cc2OC)c(OC)c1,100%
7,CC1(c2nnc(-c3ccncc3)o2)CC(c2cccnc2)=NO1 (stereo not drawn),101%
8,CCCC[C@@H]1CN=C(N)N1CCc1cccc(F)c1,106%
9,C/C=C/c1ccc(OCCCCN2CCC(C)CC2)c(OC)c1,69% [inhibitor] (active)
10,CC(C)(C)NC(=O)c1ccc(Cn2cc(C(F)(F)F)ccc2=O)cc1,100%
11,COc1cccc(C(C(=O)NC2CCCC2)N(C(=O)c2ccco2)c2cccc(C(C)=O)c2)c1OC (stereo not drawn),98%
12,CN1CCN(CCNC(=O)Nc2ccccc2[N+](=O)[O-])CC1,104%
13,COc1ccc(C(=O)NCc2nnc(SCCOc3ccccc3)n2C)cc1,102%
14,O=C(NCc1ccccn1)c1c(O)c2c([nH]c1=O)CCCC2,107%
15,O=C(CCS(=O)(=O)c1ccc(Br)cc1)NCCc1ccc(Cl)cc1,105%
16,CCCC(=O)N1c2ccccc2NC2=C(C(=O)CCC2)C1c1ccc(F)cc1 (stereo not drawn),100%
17,COc1ccccc1Nc1ncc(C(C)=O)c(C)n1,104%
18,CCOC(=O)N1CCN(C(=O)c2n[nH]c(=O)c3ccccc23)CC1,100%
19,OCC[C@H]1C[C@H](O)[C@@H](O)[C@]2(CCCCO2)O1,100%
20,NS(=O)(=O)c1ccc(-c2ccc(/C=C3\SC(=O)NC3=O)o2)cc1,100%
21,O=C(Nc1cccc(F)c1)NC1CCCc2ccccc21 (stereo not drawn),99%
22,Cc1ccc(N2C(=O)CC(N3CCSCC3)C2=O)c(C)c1 (stereo not drawn),55% [inhibitor] (active)
23,O=C(O)c1cc(S(=O)(=O)N(Cc2ccccc2)c2cccc(C(F)(F)F)c2)ccc1Cl,106%
24,CC1(C)Cc2cccc(OCC(=O)NCc3ccccc3)c2O1,100%

row,SMILES,binding response (% of control)
1,CCC(CC)c1nnc(NC(=O)C2CCN(C(=O)c3ccco3)CC2)s1,102%
2,Cc1ccc(S(=O)(=O)/N=S(\C)C(C)C)cc1 (stereo not drawn),2% [inhibitor] (active)
3,O=C(Nc1ccn(Cc2ccccc2)n1)c1n[nH]c([N+](=O)[O-])c1Cl,99%
4,COc1ccc(NC(=O)COc2ccc(C(=O)c3ccc(F)cc3)cc2)cc1S(N)(=O)=O,100%
5,Cc1cc(C)nc(-n2ncc3c2CC(c2ccc(C(C)C)cc2)CC3=O)n1 (stereo not drawn),148% (active)
6,C=CCN(CC=C)S(=O)(=O)c1ccc(C(=O)Nc2nc3c(s2)CCc2ccccc2-3)cc1,100%
7,COc1ccc(/C=C(\NC(=O)c2ccc(OC)c(OC)c2)C(=O)NCCc2c[nH]c3ccccc23)cc1,103%
8,CC1CCN(C2=NC(=O)/C(=C/c3ccc(O)cc3)S2)CC1,100%
9,O=C(Oc1ccc(Br)cc1)c1cccnc1,101%
10,COc1cccc(Nc2ncccc2C(=O)O)c1,3% [inhibitor] (active)
11,CCC(C)(C)NC(=O)C1c2ccccc2Oc2ccccc21,99%
12,Cc1no[n+]([O-])c1COc1ccccc1/C=C1\NC(=S)NC1=O,126% (active)
13,CCC(=O)Nc1nnc(S(=O)(=O)N2CCCc3ccccc32)s1,98%
14,Cc1ccc(-n2nc(C)c(/C=N/NC(=O)c3cccs3)c2Cl)cc1,106%
15,Cc1[nH][nH]c(=O)c1C(c1ccc2c(c1)OCO2)c1c(C)[nH][nH]c1=O,102%
16,COc1ccc(CN(C)C(=O)Cc2ccsc2)c(OC)c1OC,103%
17,CN(C)c1ccc(NC(=O)CN2C3CCCC2CC(NC(=O)c2ccccc2)C3)cc1 (stereo not drawn),104%
18,CN(c1ccc(C(=O)NCCC2=CCCCC2)cc1)S(C)(=O)=O,100%
19,Cc1nc2nc[nH]n2c(=O)c1C/C=C/c1ccccc1,84%
20,Cc1cccc(NC(=O)CN2C(=O)c3ccccc3C2=O)c1C,110%
21,Cn1c(=O)c2c(nc(N/N=C/c3cccs3)n2Cc2ccc(Br)cc2)n(C)c1=O,131% (active)
22,C#CCOCCOCCOCCNc1nc(N2CCN(C(=O)C([C@@H](C)CC)n3cc(C(N)COC(=O)C(F)(F)F)nn3)CC2)nc(N2CCN(C(=O)[C@H](Cc3ccc(O)cc3)n3cc(C(N)[C@H](C)CC)nn3)CC2)n1 (stereo partly drawn),104%
23,Cc1cccc(/C=N/NC(=O)CNc2cccc3ccccc23)n1,144% (active)
24,Cc1ccc(NC(=O)CN2CCC(C(N)=O)CC2)cc1[N+](=O)[O-],98%

row,SMILES,binding response (% of control)
1,CC1CN(C(=S)Nc2cccc(F)c2)CC(C)O1 (stereo not drawn),105%
2,O=C(COC(=O)c1ccc(N2CCCC2=O)cc1)c1ccc(OC(F)F)cc1,1% [inhibitor] (active)
3,Cc1ccccc1CCN(CC(=O)NC1CCCCC1)C(=O)c1csnn1,142% (active)
4,O=C(CSc1nc(-c2ccccc2)cs1)Nc1cccc([N+](=O)[O-])c1,103%
5,COc1cccc(/C=N/NC(=O)c2[nH]nc3c2CCc2ccccc2-3)c1O,102%
6,N#Cc1ccc(CSc2ncccn2)cc1,101%
7,CCOc1ccc(NC(=O)C2CCN(C(=O)N3CCOc4ccccc43)CC2)cc1,103%
8,CCOC(=O)c1ccc(Nc2cc3ccccc3c(=O)[nH]2)cc1,100%
9,Clc1ccc(-c2nnc(SCc3nc4ccccc4s3)o2)cc1,150% (active)
10,C/C(=N\NC(=O)CNc1cccc2ccccc12)c1ccc(Br)s1,103%
11,Cc1cccnc1NC(=O)Cn1c(=O)oc2ccccc21,103%
12,Cc1ccc(OCC(=O)NCCCNC(=O)c2cccnc2)cc1C,99%
13,COC(=O)c1c(NC(=O)c2ccccc2F)sc2c1C(C(=O)OC)CC2 (stereo not drawn),98%
14,O=C(c1ccc(Br)o1)N(c1ccccn1)C1CCCCC1,131% (active)
15,CCOC(=O)CN(C)S(=O)(=O)c1ccc(-c2cc(C(=O)OC)sc2C(F)(F)F)cc1,129% (active)
16,CCOc1ccc(NC(=O)C/C(C)=N/NC(=O)Cc2cccs2)cc1,99%
17,CC1CN(C(=O)c2cc(COc3c(F)cccc3F)on2)CCN1C (stereo not drawn),100%
18,Cc1cccc(NC(=O)CCN2CC(C)CC(C)C2)c1 (stereo not drawn),107%
19,CCCn1c(=N)n(CC(=O)c2ccc(Cl)c(Cl)c2)c2ccccc21,109%
20,COC(=O)c1ccc(C(=O)OC)c(NC(=S)N2CCN(c3ccc(F)cc3)CC2)c1,97%
21,O=C(CSc1ccc(-c2ccc(F)cc2)nn1)Nc1ccc2c(c1)OCCO2,133% (active)
